Among the data in PubChem BioAssay (NCI) are growth values, retold here.

Each structure is given as a SMILES string. About 83,000 compounds went through this panel and 20% of them were active in at least one assay; those are over-represented in the sample as a whole.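 Growth was measured after 48 h exposure to one concentration of compound in 96-well plates. Values under 10 count as active.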 A number with no mark means an inactive call. The source made the active and inactive calls.

Test systems include NCI-H23 lung; NCI-H226 lung; NCI-H322M lung; HOP-62 NSCLC; NCI-H460 lung; HOP-92 NSCLC; NCI-H522 lung; A549/ATCC NSCLC; 786-0 renal; COLO 205 colon; DU-145 prostate; K-562 leukemia; MALME-3M melanoma; MDA-MB-231 breast; RXF 393 renal; SF-268 CNS; SF-295 CNS; SF-539 CNS; UACC-257 melanoma; M14 melanoma.
Assay in all cases: NCI-60 one-dose screen, 48 h (100 = growth as untreated, 0 = no growth, -100 = all killed)
Conditions in all cases: 10 µM unless noted

`O=C(Nc1nc(-c2ccccc2Cl)cs1)c1cc(-c2ccc(Br)cc2)nc2ccccc12`: the growth is 14.3% with NCI-H23 lung; 37.5% in the experiment with NCI-H226 lung; 70.4% in the experiment on NCI-H322M lung; 52.6% with HOP-62 NSCLC; 45.9% in the experiment on NCI-H460 lung; 21.4% with HOP-92 NSCLC. The growth with NCI-H522 lung was 4.64% (active); in the experiment on A549/ATCC NSCLC it was 37.5%; in the experiment with 786-0 renal, 75.3%; with COLO 205 colon it was 67.2%; with DU-145 prostate, 69.3%; in the experiment with K-562 leukemia, 23.5%. The growth in the experiment on MALME-3M melanoma was 75.1%; with MDA-MB-231 breast, 27.3%; in the experiment on RXF 393 renal it was 59%; in the experiment with SF-268 CNS, 66.4%; in the experiment with SF-295 CNS, 34.4%; in the experiment with SF-539 CNS, 76.1%. Besides, the values for the growth in the experiment on UACC-257 melanoma and with M14 melanoma were 29.5% and 62.5%, respectively.
On to `CC1(c2ccccc2Cl)NC(=O)NC1=O` (stereo not given), for which the growth is 95.2% in the experiment with NCI-H23 lung; 98.6% in the experiment with NCI-H226 lung; 98.8% in the experiment with NCI-H322M lung; 86.4% in the experiment on HOP-62 NSCLC; 106% in the experiment on NCI-H460 lung; 83.1% in the experiment with HOP-92 NSCLC. Moreover, the growth is 85% in the experiment with NCI-H522 lung; 91.2% with A549/ATCC NSCLC; 99.2% with 786-0 renal; 108% in the experiment on COLO 205 colon; 105% in the experiment with DU-145 prostate; 100% in the experiment on K-562 leukemia. Moreover, the growth in the experiment on MALME-3M melanoma is 101%; with MDA-MB-231 breast, 105%; in the experiment on RXF 393 renal, 113%; with SF-268 CNS, 103%; in the experiment with SF-295 CNS, 97.1%; in the experiment on SF-539 CNS it was 99.5%. In addition, the figures for the growth in the experiment on UACC-257 melanoma and with M14 melanoma were 91% and 106%, respectively.
For `C=C1C(=O)O[C@H]2[C@H]1CC/C(COC(=O)CCCCCCCC(=O)OC/C1=C/CC[C@@]3(C)O[C@H]3[C@H]3OC(=O)C(=C)[C@@H]3CC1)=C\CC[C@@]1(C)O[C@@H]21`, the growth was 2.7% (active) in the experiment on NCI-H23 lung; 47% in the experiment on NCI-H226 lung; 84.7% in the experiment on NCI-H322M lung; 79.2% with HOP-62 NSCLC; 61.4% in the experiment with NCI-H460 lung; 17.9% with HOP-92 NSCLC. In addition, the growth is -71.1% (active) in the experiment with NCI-H522 lung; 82.6% in the experiment with A549/ATCC NSCLC; 4.86% (active) in the experiment with 786-0 renal; -61.6% (active) with COLO 205 colon; 27.8% with DU-145 prostate; 3.32% (active) in the experiment on K-562 leukemia. Further, the growth in the experiment with MALME-3M melanoma is -19.7% (active); with MDA-MB-231 breast it was -10.3% (active); with RXF 393 renal, -70.6% (active); with SF-268 CNS it was 30.9%; in the experiment on SF-295 CNS, 86.7%; with SF-539 CNS it was -1.74% (active). In addition, the growth with UACC-257 melanoma is 58.2%; with M14 melanoma, 8.2% (active).
On to `C=C(C)[C@@H]1CC[C@]2(C(=O)OCCOCCOCC[P+](c3ccccc3)(c3ccccc3)c3ccccc3)CC[C@]3(C)[C@H](CC[C@@H]4[C@@]5(C)CC[C@H](OC(=O)C(Cl)Cl)C(C)(C)[C@@H]5CC[C@]43C)[C@@H]12`, for which the growth in the experiment on NCI-H23 lung was 0.446% (active); in the experiment on NCI-H226 lung it was -2.33% (active); with NCI-H322M lung, 21%; with HOP-62 NSCLC, 11%; with NCI-H460 lung it was -13.3% (active); in the experiment on HOP-92 NSCLC it was -67.5% (active). The growth was -24.4% (active) in the experiment on NCI-H522 lung; 6.87% (active) in the experiment on A549/ATCC NSCLC; -85.1% (active) with 786-0 renal; -83.7% (active) in the experiment on COLO 205 colon; 15.5% in the experiment on DU-145 prostate; -20.9% (active) in the experiment on K-562 leukemia. In addition, the growth in the experiment with MALME-3M melanoma is -82.9% (active); with MDA-MB-231 breast, -46.7% (active); with RXF 393 renal it was -81.7% (active); in the experiment on SF-268 CNS, 4.59% (active); in the experiment on SF-295 CNS, -82.1% (active); with SF-539 CNS, -20.2% (active). Besides, the growth with UACC-257 melanoma is -27.9% (active); with M14 melanoma, -80.9% (active).
Consider `COc1cc(/C=N/Nc2nc(-c3ccc(F)cc3)c(C#N)c(N3CCOCC3)n2)ccc1O`, for which the growth in the experiment on NCI-H23 lung was 108%; in the experiment with NCI-H226 lung it was 97.8%; in the experiment with NCI-H322M lung, 97.4%; in the experiment on HOP-62 NSCLC, 104%; with NCI-H460 lung, 102%; in the experiment on HOP-92 NSCLC, 80%. The growth in the experiment on NCI-H522 lung was 99.3%; in the experiment with A549/ATCC NSCLC, 89.6%; in the experiment with 786-0 renal, 82%; with COLO 205 colon, 101%; in the experiment on DU-145 prostate, 96.3%; in the experiment on K-562 leukemia it was 85.3%. In addition, the growth with MALME-3M melanoma was 122%; with MDA-MB-231 breast, 99.8%; in the experiment with RXF 393 renal it was -0.23% (active); in the experiment on SF-268 CNS, 99.8%; in the experiment with SF-295 CNS, 106%; with SF-539 CNS, 93.7%. The figures for the growth in the experiment with UACC-257 melanoma and with M14 melanoma were 102% and 114%, respectively.
As to `Cc1cccc(C)c1NCc1nnc(-c2ccc(O)cc2)o1`, the growth with NCI-H23 lung is 91.1%; in the experiment with NCI-H226 lung, 95.5%; in the experiment on NCI-H322M lung it was 98.9%; in the experiment on HOP-62 NSCLC, 111%; with NCI-H460 lung it was 96.9%; in the experiment on HOP-92 NSCLC, 88.3%. Moreover, the growth in the experiment on NCI-H522 lung was 97.1%; in the experiment on A549/ATCC NSCLC, 104%; with 786-0 renal it was 102%; with COLO 205 colon, 97.3%; in the experiment on DU-145 prostate it was 110%; with K-562 leukemia, 126%. Moreover, the growth with MALME-3M melanoma is 101%; with MDA-MB-231 breast, 103%; with RXF 393 renal, 108%; with SF-268 CNS, 101%; with SF-295 CNS, 96.5%; with SF-539 CNS, 97.8%. For the same molecule, the results for the growth in the experiment on UACC-257 melanoma and in the experiment with M14 melanoma were 111% and 98.5%, respectively.
On to `COC(=O)/C=C1\SC(=Nc2cccc(Cl)c2)N(CCc2c[nH]c3ccccc23)C1=O`, for which the growth with NCI-H23 lung was 69.9%; in the experiment with NCI-H226 lung, 101%; in the experiment on NCI-H322M lung, 62%; in the experiment with HOP-62 NSCLC it was 41.5%; in the experiment on NCI-H460 lung, 51.3%; in the experiment on HOP-92 NSCLC, 82.4%. The growth in the experiment with NCI-H522 lung was 24.2%; in the experiment on A549/ATCC NSCLC it was 48%; in the experiment on 786-0 renal, 60.6%; in the experiment with COLO 205 colon it was 12.1%; with DU-145 prostate, 54.5%; in the experiment on K-562 leukemia it was 24.3%. The growth was 45.9% in the experiment on MALME-3M melanoma; 39.5% in the experiment on MDA-MB-231 breast; 44.8% in the experiment on RXF 393 renal; 49.5% with SF-268 CNS; 55.1% with SF-295 CNS; 69.9% in the experiment with SF-539 CNS. Also, the results for the growth in the experiment with UACC-257 melanoma and with M14 melanoma were 37.1% and 42.4%, respectively.
